Drawing on PubChem BioAssay (EPA / NIEHS), this text covers outcome and AC50 for 7 compounds.

Molecules are shown by their SMILES. Records with an inconclusive call do not appear. Activity calls are given as the source filed them. Rule for the calls, unless noted: active = hit-call score of the fitted dose curve at least 0.9, where 1 is the maximum; inactive = score below 0.9.

Test [1] in a line: ATG_DR4_LXR_CIS: Attagene CIS-FACTORIAL HepG2 Assay for human Liver X Receptor (LXR), DR4 submotif (AID 2282929). The note with it: HepG2 Attagene DR4 cis-reporter, mRNA transcription; actives raise or lower the signal. In short, it runs like this: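 HepG2 cells transiently transfected with cis-promoter-driven multiplexed reporter units (DR4 element) were dosed for 24 h. Reporter mRNA was quantified by RT-PCR, fluorescent primer extension, HpaI digestion and capillary electrophoresis; bidirectional fitting versus DMSO baseline.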

Test [2] in a line: ATG_Ets_CIS: Attagene CIS-FACTORIAL HepG2 Assay for human Erythroblast Transformation Specific (ETS) (AID 2282941). The following applies: HepG2 ETS cis-reporter transcription, actives raise or lower the signal. The essentials:
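Bidirectional fit versus DMSO of reporter mRNA signal, detected by RT-PCR and capillary electrophoresis in HepG2 cells transiently transfected with cis-element reporters and dosed 24 h.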

A short description of test [3]: ATG_M_06_CIS: Attagene CIS-FACTORIAL HepG2 Assay for M06 Transcription Factor (Internal Marker) (AID 2282950). The following applies: HepG2 Attagene CIS-FACTORIAL M06 internal marker reporter; actives raise or lower the signal. In short, it runs like this: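 One of many multiplexed endpoints: HepG2 reporter mRNA after 24 h dosing, detected by RT-PCR and capillary electrophoresis fluorescence; gain or loss of signal analysed against DMSO.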

Test [4] deals with Hypoxia-inducible factor 1-alpha (Homo sapiens) (UniProt Q16665). Briefly: ATG_HIF1a_CIS: Attagene CIS-FACTORIAL HepG2 Assay for human Hypoxia Inducible Factor 1 (HIF1A) (AID 2282951). The following applies: HepG2 Attagene cis-factorial HIF1a reporter transcription; actives raise or lower the signal. In short, it runs like this: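 HepG2 cells transiently transfected with multiplexed cis-promoter reporter units; reporter mRNA read 24 h after dosing by RT-PCR, 6-FAM primer-extension labelling, HpaI digestion and capillary electrophoresis. Bidirectional fit versus DMSO baseline.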

Test [5] has as its target Hepatocyte nuclear factor 6 (Homo sapiens) (UniProt Q9UBC0). In words: ATG_HNF6_CIS: Attagene CIS-FACTORIAL HepG2 Assay for human Hepatocyte Nuclear Factor 6 (HNF6) (AID 2282952). The note with it: HepG2 Attagene cis-factorial HNF6 reporter transcription; actives raise or lower the signal. The essentials: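 Readout: fluorescent reporter-transcript fragments resolved by capillary electrophoresis after RT-PCR, reflecting endogenous factor activity in transfected HepG2. Exposure 24 h. Gain or loss of signal fitted bidirectionally against DMSO.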

For test [6], the target named is Heat shock factor protein 1 (Homo sapiens) (UniProt Q00613). Briefly: ATG_HSE_CIS: Attagene CIS-FACTORIAL HepG2 Assay for human Heat Shock Transcription Factor 1 (HSE) (AID 2282953). The following applies: HepG2 HSE cis-reporter, Attagene RNA transcription; actives raise or lower the signal. In short, it runs like this: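 Using HepG2 with transfected cis-driven reporter constructs, compound effects on endogenous factor activity are scored as reporter mRNA change at 24 h. Detection: RT-PCR, HpaI digestion, capillary electrophoresis; bidirectional fitting to DMSO.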

The nature of test [7]: ATG_TA_CIS: Attagene CIS-FACTORIAL HepG2 Assay for human TA Basal Promoter (AID 2282964). The following applies: HepG2 Attagene CIS-factorial TA basal promoter reporter; actives raise or lower the signal. In short, it runs like this: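 Transient MRTU transfection of HepG2 preceded 24 h compound exposure. Reporter mRNA levels were then read by RT-PCR with capillary electrophoresis, and this background-control endpoint was fitted bidirectionally to DMSO.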

Test [8] in a line: ATG_TCF_b_cat_CIS: Attagene CIS-FACTORIAL HepG2 Assay for human T-Cell-Factor with beta-catenin (TCF/b-cat) (AID 2282965). The note with it: HepG2 TCF/beta-catenin cis-reporter transcription, actives raise or lower the signal. In short, it runs like this:
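Endogenous transcription factor activity is captured through cis-promoter reporter constructs transiently introduced into human HepG2 liver cells. Induced reporter mRNA is measured after 24 h and fitted bidirectionally relative to DMSO.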

Test [9] can be described thus: ATG_TAL_CIS: Attagene CIS-FACTORIAL HepG2 Assay for human TAL Basal Promoter (AID 2282966).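 Note: background control endpoint measuring basal TAL promoter reporter mRNA not a specific factor.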 The following applies: HepG2 Attagene cis-factorial TAL promoter reporter; actives raise or lower the signal. In short, it runs like this:
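HepG2, transient MRTU transfection, 24 h compound exposure; RNA → oligo(dT) RT → PCR → 6-FAM primer extension → HpaI digest → CE fluorescence. Bidirectional curve fit vs DMSO. Background-control readout.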

A short description of test [10]: ATG_TGFb_CIS: Attagene CIS-FACTORIAL HepG2 Assay for human Transforming Growth Factor (TGF) (AID 2282967). The following applies: HepG2 Attagene CIS TGFb reporter, mRNA transcription; actives raise or lower the signal. In short, it runs like this:
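After a 24-hour incubation with compound, transfected HepG2 cells were lysed for RNA; reporter cDNA was amplified, fluorescently end-labeled and separated by CE. DMSO served as baseline for bidirectional fits.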

In test [11] the target is X-box-binding protein 1 (Homo sapiens) (UniProt P17861). Briefly: ATG_Xbp1_CIS: Attagene CIS-FACTORIAL HepG2 Assay for human X-box Binding Protein 1 (XBP1) (AID 2282972). The note with it: HepG2 XBP1 cis-element reporter, Attagene multiplex; actives raise or lower the signal. In short, it runs like this:
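Changes in reporter transcript abundance, read by RT-PCR and capillary electrophoresis, reflect endogenous transcription factor activity. Transfected HepG2 cells received compound for 24 hours; DMSO defined baseline for bidirectional analysis.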

Test [12] addresses Transcriptional activator Myb (Homo sapiens) (UniProt P10242). Briefly: ATG_Myb_CIS: Attagene CIS-FACTORIAL HepG2 Assay for human Myeloblastosis (Myb) Proto-Oncogene Transcription Factor (AID 2282986). The note with it: HepG2 Attagene CIS-FACTORIAL Myb reporter transcription; actives raise or lower the signal. In short, it runs like this: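 HepG2 cells were transiently transfected with cis-regulated multiple reporter transcription units reflecting endogenous Myb activity, then exposed to compound for 24 hours. Reporter mRNA was measured by RT-PCR with capillary electrophoresis; bidirectional fitting versus DMSO baseline.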

Test [13] has as its target Nuclear respiratory factor 1 (Homo sapiens) (UniProt Q16656). Briefly: ATG_NRF1_CIS: Attagene CIS-FACTORIAL HepG2 Assay for human Nuclear Respiratory Factor 1 (NRF1) Orphan Gene (AID 2282987). The note with it: HepG2 NRF1 cis-element reporter, Attagene multiplex; actives raise or lower the signal. The essentials:
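HepG2 cells transiently transfected with multiple reporter transcription units under cis-regulatory promoter control, so endogenous transcription-factor activity is read. After 24 h compound exposure, reporter mRNA quantified by RT-PCR, fluorescent labelling, HpaI digestion and capillary electrophoresis; bidirectional fitting versus DMSO.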

For test [14], the target named is Myc proto-oncogene protein (Homo sapiens) (UniProt P01106). In words: ATG_Myc_CIS: Attagene CIS-FACTORIAL HepG2 Assay for human Myelocytomatosis (Myc) Proto-Oncogene Transcription Factor (AID 2282990). The note with it: HepG2, Attagene cis-reporter transcription factor activity; actives raise or lower the signal. The essentials: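 HepG2, transient MRTU transfection (cis promoters, endogenous TFs); 24 h dosing; TriZol RNA → oligo(dT) RT → PCR → 6-FAM primer extension → HpaI cut → CE. Bidirectional fit vs DMSO.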

Test [15] can be described thus: ATG_NRF2_ARE_CIS: Attagene CIS-FACTORIAL HepG2 Assay for human Nuclear Factor Erythroid 2 Related Factor 2 (NFR2) response to Antioxidant Response Elements (ARE) (AID 2282992). The note with it: HepG2 Attagene ARE/NRF2 reporter, transcription factor activity; actives raise or lower the signal. The essentials: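 Using transiently transfected HepG2 cells exposed for 24 h, reporter mRNA levels were determined by RT-PCR with fluorescent primer extension and capillary electrophoresis, analysed for gain or loss of signal against DMSO.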

The nature of test [16]: ATG_Oct_MLP_CIS: Attagene CIS-FACTORIAL HepG2 Assay for human Octamer-Binding Transcription Factor (Oct) (AID 2282993). The note with it: HepG2 Attagene cis-factorial Oct reporter, mRNA; actives raise or lower the signal. In short, it runs like this: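 Transfected HepG2 cells, 24 h treatment. Reporter mRNA quantified by RT-PCR–capillary electrophoresis; bidirectional fitting against DMSO.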

The target of test [17] is Cellular tumor antigen p53 (Homo sapiens) (UniProt P04637). In words: ATG_p53_CIS: Attagene CIS-FACTORIAL HepG2 Assay for human p53 Transcription Factor (AID 2282994). The note with it: HepG2 p53 cis-element reporter, Attagene mRNA; actives raise or lower the signal. In short, it runs like this:
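In HepG2 cells, reporter transcription units under cis-regulatory promoters were transiently introduced. Following 24 h treatment, RNA was processed to labelled, digested cDNA fragments read by capillary electrophoresis; fitting was bidirectional versus DMSO.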

Test [18] addresses Nuclear receptor subfamily 1 group I member 2 (Homo sapiens) (UniProt O75469). In words: ATG_PXR_TRANS: Attagene TRANS-FACTORIAL HepG2 Assay for human Pregnane X Receptor (PXR) (AID 2283008; active = hit-call score of the fitted dose curve at least 0.9, where 1 is the maximum). The essentials: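 Multiplexed TRANS reporter panel in HepG2; this component tracks PXR-Gal4-driven reporter mRNA after 24 h dosing, measured by RT-PCR with capillary electrophoresis fluorescence, fitted against DMSO.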

Test [19] can be described thus: ATG_XTT_Cytotoxicity: Cytotoxicity Assessment in the Attagene TRANS-FACTORIAL HepG2 Assay (AID 2283584; active = hit-call score of the fitted dose curve at least 0.9, where 1 is the maximum;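 for AC50: cells exposed to compound for 24 h before reading; active means loss of viability signal versus DMSO baseline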). The essentials:
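XTT readout of cell number in transfected HepG2 cells, 24 h post-dosing; DMSO serves as negative control and baseline, with activity taken as loss of viability signal.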

A short description of test [20]: ATG_Sox_CIS: Attagene CIS-FACTORIAL HepG2 Assay for human SRY-box transcription factor (SOX) (AID 2282960). The following applies: HepG2 Attagene cis-factorial SOX reporter, mRNA; actives raise or lower the signal. The essentials:
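HepG2 cells transiently transfected with cis-element-driven multiple reporter transcription units, dosed 24 h; reporter mRNA measured by RT-PCR, FAM labelling, HpaI digestion and capillary electrophoresis. Bidirectional fit versus DMSO baseline.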

Sequence of Nuclear receptor subfamily 1 group I member 2 (Homo sapiens) (O75469 whole entry, looked up, the tested form may be a part): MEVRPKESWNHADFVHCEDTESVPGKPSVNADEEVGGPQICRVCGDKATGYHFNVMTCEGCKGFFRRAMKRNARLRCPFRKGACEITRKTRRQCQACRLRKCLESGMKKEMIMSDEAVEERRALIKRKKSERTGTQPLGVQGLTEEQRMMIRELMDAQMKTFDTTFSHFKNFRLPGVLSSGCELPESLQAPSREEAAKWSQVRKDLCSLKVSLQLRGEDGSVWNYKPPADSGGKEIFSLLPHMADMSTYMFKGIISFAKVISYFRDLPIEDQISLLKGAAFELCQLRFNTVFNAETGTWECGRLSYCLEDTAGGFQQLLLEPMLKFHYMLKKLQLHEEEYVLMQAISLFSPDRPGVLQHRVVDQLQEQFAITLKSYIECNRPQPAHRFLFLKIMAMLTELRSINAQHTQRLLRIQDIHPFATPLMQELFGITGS
Sequence of Hypoxia-inducible factor 1-alpha (Homo sapiens) (Q16665 whole entry, looked up): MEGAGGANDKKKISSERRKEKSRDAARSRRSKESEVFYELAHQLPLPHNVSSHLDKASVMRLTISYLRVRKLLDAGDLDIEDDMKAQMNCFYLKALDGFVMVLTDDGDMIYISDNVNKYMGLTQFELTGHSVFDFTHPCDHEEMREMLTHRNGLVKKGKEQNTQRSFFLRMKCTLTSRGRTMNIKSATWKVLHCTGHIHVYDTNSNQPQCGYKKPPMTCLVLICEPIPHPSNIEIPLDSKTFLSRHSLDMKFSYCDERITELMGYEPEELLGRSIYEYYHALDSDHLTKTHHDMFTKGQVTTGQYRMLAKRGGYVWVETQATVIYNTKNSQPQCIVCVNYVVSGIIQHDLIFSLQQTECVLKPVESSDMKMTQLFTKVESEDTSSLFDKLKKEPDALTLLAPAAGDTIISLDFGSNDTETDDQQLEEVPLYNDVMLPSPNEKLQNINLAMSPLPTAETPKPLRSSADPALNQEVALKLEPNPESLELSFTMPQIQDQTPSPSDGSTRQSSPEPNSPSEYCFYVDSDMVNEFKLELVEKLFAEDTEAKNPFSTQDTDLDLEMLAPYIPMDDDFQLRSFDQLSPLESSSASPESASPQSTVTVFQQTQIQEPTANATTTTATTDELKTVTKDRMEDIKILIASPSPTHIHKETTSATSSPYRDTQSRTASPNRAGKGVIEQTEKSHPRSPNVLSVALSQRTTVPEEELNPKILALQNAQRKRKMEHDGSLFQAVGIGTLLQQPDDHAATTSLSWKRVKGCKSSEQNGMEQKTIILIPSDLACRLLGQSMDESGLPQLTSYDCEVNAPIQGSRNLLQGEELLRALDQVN
Sequence of Heat shock factor protein 1 (Homo sapiens) (Q00613 whole entry, looked up): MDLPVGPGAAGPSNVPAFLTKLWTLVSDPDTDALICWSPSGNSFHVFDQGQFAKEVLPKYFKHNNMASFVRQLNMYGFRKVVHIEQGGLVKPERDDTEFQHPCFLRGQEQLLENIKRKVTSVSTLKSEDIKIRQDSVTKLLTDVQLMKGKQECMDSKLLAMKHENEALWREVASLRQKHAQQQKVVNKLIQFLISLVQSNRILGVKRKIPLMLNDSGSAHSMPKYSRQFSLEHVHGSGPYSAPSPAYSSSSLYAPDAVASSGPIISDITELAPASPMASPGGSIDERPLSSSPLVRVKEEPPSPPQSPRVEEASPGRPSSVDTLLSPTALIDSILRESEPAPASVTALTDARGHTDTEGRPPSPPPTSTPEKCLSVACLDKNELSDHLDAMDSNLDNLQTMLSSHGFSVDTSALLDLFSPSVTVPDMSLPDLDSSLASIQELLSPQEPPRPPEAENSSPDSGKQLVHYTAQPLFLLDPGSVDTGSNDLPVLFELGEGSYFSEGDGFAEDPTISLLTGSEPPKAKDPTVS
Sequence of Nuclear respiratory factor 1 (Homo sapiens) (Q16656 whole entry, looked up): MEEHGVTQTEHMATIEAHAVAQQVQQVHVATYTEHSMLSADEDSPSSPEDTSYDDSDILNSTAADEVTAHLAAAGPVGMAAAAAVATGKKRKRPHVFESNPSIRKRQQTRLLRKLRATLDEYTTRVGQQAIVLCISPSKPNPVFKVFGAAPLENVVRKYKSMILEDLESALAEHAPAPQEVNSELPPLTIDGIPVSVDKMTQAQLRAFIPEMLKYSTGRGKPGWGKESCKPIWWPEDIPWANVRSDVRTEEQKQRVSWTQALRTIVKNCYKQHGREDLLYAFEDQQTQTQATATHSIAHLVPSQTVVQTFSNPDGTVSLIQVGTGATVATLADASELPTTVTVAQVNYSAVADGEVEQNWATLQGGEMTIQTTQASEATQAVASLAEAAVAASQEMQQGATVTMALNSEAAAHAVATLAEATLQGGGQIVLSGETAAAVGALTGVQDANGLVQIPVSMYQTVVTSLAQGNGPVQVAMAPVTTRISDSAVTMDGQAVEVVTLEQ
Sequence of Transcriptional activator Myb (Homo sapiens) (P10242 whole entry, looked up): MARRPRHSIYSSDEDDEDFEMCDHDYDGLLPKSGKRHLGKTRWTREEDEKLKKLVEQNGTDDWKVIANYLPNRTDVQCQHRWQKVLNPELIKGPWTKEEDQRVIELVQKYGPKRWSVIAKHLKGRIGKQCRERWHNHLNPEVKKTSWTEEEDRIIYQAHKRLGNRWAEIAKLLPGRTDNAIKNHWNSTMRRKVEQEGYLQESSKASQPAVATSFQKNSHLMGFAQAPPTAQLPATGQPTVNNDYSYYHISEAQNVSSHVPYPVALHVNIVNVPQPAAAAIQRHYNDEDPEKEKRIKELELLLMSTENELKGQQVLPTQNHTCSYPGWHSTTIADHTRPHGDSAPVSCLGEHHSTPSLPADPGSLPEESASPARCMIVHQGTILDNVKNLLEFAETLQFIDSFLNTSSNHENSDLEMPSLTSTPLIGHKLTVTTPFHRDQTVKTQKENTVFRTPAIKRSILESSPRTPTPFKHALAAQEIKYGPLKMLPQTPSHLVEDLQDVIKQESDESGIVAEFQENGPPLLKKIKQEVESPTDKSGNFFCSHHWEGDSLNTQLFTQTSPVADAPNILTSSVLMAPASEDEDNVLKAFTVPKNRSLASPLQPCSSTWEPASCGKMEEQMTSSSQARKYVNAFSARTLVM
Sequence of Hepatocyte nuclear factor 6 (Homo sapiens) (Q9UBC0 whole entry, looked up, the tested form may be a part): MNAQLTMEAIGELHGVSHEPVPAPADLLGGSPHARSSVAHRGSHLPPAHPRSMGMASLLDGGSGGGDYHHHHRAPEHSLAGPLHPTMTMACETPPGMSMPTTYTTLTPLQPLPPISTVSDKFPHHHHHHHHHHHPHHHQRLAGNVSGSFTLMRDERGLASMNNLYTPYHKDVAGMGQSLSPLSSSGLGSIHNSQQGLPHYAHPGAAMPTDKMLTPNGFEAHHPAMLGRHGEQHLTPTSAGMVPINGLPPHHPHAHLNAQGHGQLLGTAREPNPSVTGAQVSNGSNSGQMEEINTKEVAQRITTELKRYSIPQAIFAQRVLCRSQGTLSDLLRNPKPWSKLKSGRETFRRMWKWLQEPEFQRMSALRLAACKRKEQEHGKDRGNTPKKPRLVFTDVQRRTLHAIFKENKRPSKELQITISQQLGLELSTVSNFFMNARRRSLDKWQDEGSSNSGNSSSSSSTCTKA
Sequence of Cellular tumor antigen p53 (Homo sapiens) (P04637 whole entry, looked up, the tested form may be a part): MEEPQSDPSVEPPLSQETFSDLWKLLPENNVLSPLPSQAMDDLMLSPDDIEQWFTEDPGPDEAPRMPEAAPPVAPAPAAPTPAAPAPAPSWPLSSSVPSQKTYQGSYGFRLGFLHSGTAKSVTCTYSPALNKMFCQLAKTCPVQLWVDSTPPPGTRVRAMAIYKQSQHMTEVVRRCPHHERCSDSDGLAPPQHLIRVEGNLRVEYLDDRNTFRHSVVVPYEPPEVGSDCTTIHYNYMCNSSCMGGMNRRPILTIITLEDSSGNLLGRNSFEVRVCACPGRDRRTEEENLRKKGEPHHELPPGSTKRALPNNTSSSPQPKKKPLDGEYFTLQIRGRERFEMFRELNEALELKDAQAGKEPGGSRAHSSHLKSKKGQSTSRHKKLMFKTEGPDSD
Sequence of X-box-binding protein 1 (Homo sapiens) (P17861 whole entry, looked up): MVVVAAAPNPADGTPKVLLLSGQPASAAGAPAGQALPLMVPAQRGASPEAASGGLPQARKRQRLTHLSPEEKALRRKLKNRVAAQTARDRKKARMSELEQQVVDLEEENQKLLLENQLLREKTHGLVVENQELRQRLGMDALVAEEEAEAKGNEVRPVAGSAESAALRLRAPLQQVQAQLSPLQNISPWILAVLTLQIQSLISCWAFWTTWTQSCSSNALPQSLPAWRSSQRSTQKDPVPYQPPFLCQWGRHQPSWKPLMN
Sequence of Myc proto-oncogene protein (Homo sapiens) (P01106 whole entry, looked up): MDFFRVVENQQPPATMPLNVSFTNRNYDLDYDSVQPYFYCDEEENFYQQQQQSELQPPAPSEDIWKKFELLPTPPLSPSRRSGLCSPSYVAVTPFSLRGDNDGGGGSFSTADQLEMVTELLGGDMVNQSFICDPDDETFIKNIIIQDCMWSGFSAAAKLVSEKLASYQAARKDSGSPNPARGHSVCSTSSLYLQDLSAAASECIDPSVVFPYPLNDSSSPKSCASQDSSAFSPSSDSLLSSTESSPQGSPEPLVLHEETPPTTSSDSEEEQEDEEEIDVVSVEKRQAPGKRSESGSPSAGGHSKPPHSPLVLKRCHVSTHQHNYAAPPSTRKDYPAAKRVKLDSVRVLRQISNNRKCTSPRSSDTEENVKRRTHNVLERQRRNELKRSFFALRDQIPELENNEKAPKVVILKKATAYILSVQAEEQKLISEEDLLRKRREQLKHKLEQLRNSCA

For `CN(C)c1ccc(C(c2ccccc2)c2ccc(N(C)C)cc2)cc1`, the compound was classed as inactive in test [1], in test [2], in [3], in test [4], in test [5] and in test [6]. The outcome in [7], in [8], in test [9], in test [10], in test [11] and in [12] was inactive. The call in test [13], in test [14], in test [16], in [17] and in test [19] was inactive. Moreover, the AC50 in test [15] is 68.1 µM (active); in test [18], 2.06 µM (active).

Take `CCCCn1cc[n+](C)c1`: the result in test [1], in test [3], in test [4], in [5], in test [20] and in test [7] was inactive. Moreover, the call in test [8], in test [9], in [10], in test [11], in test [12] and in [13] was inactive. Also, the result in test [14], in test [15], in test [16], in test [18] and in [19] was inactive.

For the compound `CCCCCCC1CCC(=O)O1` (configuration not stated), the result in test [1], in test [3], in [4], in [5], in test [6] and in test [20] was inactive. For the same compound, the result in [7], in test [8], in test [10], in [11], in test [12] and in test [13] was inactive. Besides, the compound was called inactive in test [14], in test [15], in [16], in [17], in test [18] and in test [19].

As to `COC(=O)c1ccccc1`, the result in test [1], in test [2], in test [3], in [4], in [5] and in test [6] was inactive. Besides, the result in test [20], in test [7], in test [8], in test [9], in [11] and in [12] was inactive. Also, the compound was called inactive in [13], in test [14], in test [15], in [16], in [17] and in test [18]. Moreover, the outcome in test [19] was inactive. Besides, the AC50 in test [10] is 0.5 µM (active).

Turning to `Nc1nnc(-c2ccc([N+](=O)[O-])o2)o1`, the compound was classed as inactive in test [1], in [2], in [3], in test [4], in test [5] and in [6]. Besides, the result in test [20], in test [7], in test [8], in test [9], in [10] and in test [11] was inactive. For the same compound, the result in test [12], in test [13], in test [16] and in test [17] was inactive. Further, the AC50 in [14] was 12 µM (active); in test [15] it was 20.8 µM (active); in [19], 159 µM (active).

Turning to `CN1CCCC1`, the outcome in test [1], in [2], in test [3], in [4], in test [5] and in [6] was inactive. Also, the compound was classed as inactive in test [20], in test [7], in [8], in [10], in test [11] and in [12]. Moreover, the compound was called inactive in [13], in test [14], in test [16], in [17], in test [18] and in test [19]. Further, in test [15], the AC50 was 26.2 µM (active).

Consider `O=C(O)c1cc(Cl)cc(Cl)c1O`, for which the compound was classed as inactive in [1], in test [2], in [3], in test [4], in test [5] and in [6]. Also, the compound was called inactive in [20], in [7], in test [8], in test [9], in [10] and in test [11]. Also, the compound was classed as inactive in test [12], in test [13], in test [14], in test [15], in [16] and in test [17]. Further, the compound was classed as inactive in test [18] and in [19].
